Results on 24 molecules are retold here after publication PMC12136788.

Numbering of substitutions follows the chain as printed. Over roughly 24,000 sequences, “enrichment r” has its median near 0.99; the highest 2% begin near 3.7. The sample as a whole holds a higher share of the highest values than the screen did.

Sequences and labels used below:
T1: UNK ZnF1-3 (human, UniProt Q9C0B0 31-174)
T1 sequence: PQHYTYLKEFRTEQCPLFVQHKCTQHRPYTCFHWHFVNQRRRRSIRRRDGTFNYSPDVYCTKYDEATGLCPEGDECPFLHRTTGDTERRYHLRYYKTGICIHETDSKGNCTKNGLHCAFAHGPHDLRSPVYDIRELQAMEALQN

B1: chr20:52835626:52835627:+_ENSG00000101132_ENST00000441080|hu_mus|FALSE|FALSE (ssRNA)
RNA: GGGAGUUCUACAGUCCGACGAUCUGCCUCGAGGUUUAUGUUGCUGCCAAAUUUCGCGUAUAGCUGCACCUUCAGGUCGGCUAACACCCGCUGGAUGGACGCCACUCUGGACUCUAAGGCAUCAAUCUCUUCUUGCAAAGUUUUCAACAGAGGAUUGAGCAUCA
B2: chr1:39494447:39494448:+_ENSG00000168653_ENST00000372967|hu_mus|hu_hu_hu_mus_False|48_48 (ssRNA)
RNA: GGGAGUUCUACAGUCCGACGAUCGCACCGAGCGGCGUUCUUAUAGGGCUGUUCUGCGCUUAGGAACAUAAAGUGCCGGUCCAGGCUAAGGCCGAACUUUUUCUGUAUGUCAAGGAAAGGCAUGGCUCUGCAGUGCCCUUGUCACAACAGAGGAUUGAGCAUCA
B3: chr2:131829505:131829506:-_ENSG00000152102_ENST00000409185|hu_mus|FALSE|FALSE (ssRNA)
RNA: GGGAGUUCUACAGUCCGACGAUCCGCUCCAGGGUACAUGUUAGGAGAAUAGGCAGGUGCUGCUGCAUAGCCCACAGGAAAACCAGCUGGAUAUCCAAUUCCUUUGGCAUUUGCAUAGGGAACGCCAGAAGACCCAGGGCUAUACAACAGAGGAUUGAGCAUCA
B4: chr10:33190432:33190433:-_ENSG00000150093_ENST00000302278|hu_mus|hu_hu_hu_mus_True|68_78 (ssRNA)
RNA: GGGAGUUCUACAGUCCGACGAUCUACAUUUUCCAAACCUGCAUGUGAAUAAAACCCUGGCAAUAUUGCCCUAAAGCUACCCUACUGUGACUAAGAUGCUGCUGCUGUGAGCUUGGUGUUGCAAAAUCCGCCUGAGUAGGAUUCCAACAGAGGAUUGAGCAUCA
B5: chr1:120316058:120316059:+_ENSMUSG00000064302_ENSMUST00000049404|mus_mus|FALSE|FALSE (ssRNA)
RNA: GGGAGUUCUACAGUCCGACGAUCCACCAUGUGUGUCUGAAGAGCAGCUGGUAGGAUAUUAAAAGUCCAAUUUAAAUAACUAGUAGGCAAUAAAGGAGAGAGUGGCGGAGUGAUGAUCUACAACUGGGUCUGAAAUACUUCAUACAACAGAGGAUUGAGCAUCA
B6: chr2:121263671:121263672:+_ENSMUSG00000027248_ENSMUST00000028683|mus_mus|FALSE|FALSE (ssRNA)
RNA: GGGAGUUCUACAGUCCGACGAUCAAAACGACAGUAUAAAGGGGGCACAUUUAUUGUCACUGUUCCAAAUGUACAAAAAAAAUUAGAAAAUAACCCCCCAACUCAAUUCCCCCCACCCCCACAACAUUCUUCCCAACACAAAUACAACAGAGGAUUGAGCAUCA
B7: chr12:55960871:55960872:-_ENSMUSG00000062929_ENSMUST00000078124|mus_hu|FALSE|FALSE (ssRNA)
RNA: GGGAGUUCUACAGUCCGACGAUCUACUAAUGUUUAAGACUGCUAUUAUCAAUUCCUAUUCCAAUUCAAUUUGCAAAAUAUAUUCAGAAAUAGUAGGUGAAAUGACUGUUCCGAAACAUCAGAAGUAUCAUUAAACUUUUAAAGCAACAGAGGAUUGAGCAUCA
B8: chr1:235506153:235506154:+_ENSG00000152904_ENST00000391855|hu_hu|FALSE|FALSE (ssRNA)
RNA: GGGAGUUCUACAGUCCGACGAUCCUACUCACCUAUUUACUGUUUCUGGAGAAUAACAAAUUUUUUAAAAGGUGGUAAGGCUAAAAGACAAAAAAAAGAUUAACUAAAAUAAGCUAUGAGGUCCAAUCAAGAAUGGCUUAACAUCAACAGAGGAUUGAGCAUCA
B9: chr10:62229464:62229465:-_ENSMUSG00000020074_ENSMUST00000020268|mus_mus|FALSE|FALSE (ssRNA)
RNA: GGGAGUUCUACAGUCCGACGAUCCAGUUGAAAUGGUCUUGACAAAGGGAAAGCAUCCACCCAUGUAAACUGAGCAUCAAAAAAGUCACUAGGAAUAUAUAAGUUCUGAUAACGGCGCCUUAGUUCCAUCAUGUCACAACUGGGCAACAGAGGAUUGAGCAUCA
B10: chr14:105707756:105707757:+_ENSMUSG00000053253_ENSMUST00000138283|mus_hu|motif|central (ssRNA)
RNA: GGGAGUUCUACAGUCCGACGAUCAUUUAUUUUUCUUAUAAAGGACAUUUGGUAUUCCCACAUUUUCUUAAAAUUUGUCCGGAAACAAAUUCUAUCUUUAACACUCACGUUUCUAAAUAUAUAUAUGUGUGUGUGUAUAUAUAUCAACAGAGGAUUGAGCAUCA
B11: chr17:65336665:65336666:-_ENSG00000197170_ENST00000356126|hu_mus|FALSE|FALSE (ssRNA)
RNA: GGGAGUUCUACAGUCCGACGAUCACACAUGUCCUGUUUUUAUUACUAUCACGUGGCUGUCAGGUGAAUAAAAACAAAUAGUAUGAACACACUCAAGGAAAGCUGAGACACAAACCUUUCUGUCUUCAGACUGAAAAAAUGUUUCAACAGAGGAUUGAGCAUCA
B12: chr10:123500321:123500322:-_ENSG00000107669_ENST00000369043|hu_mus|FALSE|FALSE (ssRNA)
RNA: GGGAGUUCUACAGUCCGACGAUCGAUAUGCUAAGAAACCACACAAAACUGGCAUUUGCAAAUGGAUAAAAAUAGGAUAGAUUGCUUGAAAGAAAACAUAAACAAUAAUUUUAUCUAAAUAAUUUUAAUUGAGUGACUAUAUUCCAACAGAGGAUUGAGCAUCA
B13: chr1:58468927:58468928:-_ENSMUSG00000026034_ENSMUST00000148330|mus_mus|mus_mus_mus_hu_False|98_108 (ssRNA)
RNA: GGGAGUUCUACAGUCCGACGAUCAAUCUAUAAUUACUGAAAGAUGUACCUUAGCUAUGUACUUAAUGAACCAAAUUACCCAAACAAAAUAAACAUGGCAAUAUAAAAAUGUUAAGAAUUUACAAAGCUGUACAAAAUAACUUACAACAGAGGAUUGAGCAUCA
B14: chrX:71549762:71549763:+_ENSMUSG00000019087_ENSMUST00000019231|mus_mus|mus_mus_mus_hu_False|78_78 (ssRNA)
RNA: GGGAGUUCUACAGUCCGACGAUCAAACCCGUGUACUUCUUAUUGUUAGCACAACAUUCCCCCCCAACGAUAACGACAGCCAAGCAGGACAGACAGUUAAGUAGUACUUCCACACUCCCAAACUCAGGGAGCCCUAUAACCUUACAACAGAGGAUUGAGCAUCA
B15: chr10:62229464:62229465:-_ENSMUSG00000020074_ENSMUST00000020268|mus_hu|FALSE|FALSE (ssRNA)
RNA: B9 RNA with U27C, C69U, A93U, U99C, G102A, C105U
B16: chr8:117878989:117878990:-_ENSG00000164754_ENST00000297338|hu_hu|hu_hu_hu_mus_True|68_98 (ssRNA)
RNA: GGGAGUUCUACAGUCCGACGAUCCCAGAGGCCCUCGUUUACUGAGAACAAAAUGUGCGUAGAACAUUGUUCUGGCUUGCUAUGAAAUAAGAAGAAACCUGGAUCUCGGCGGGGAGCCGGGAGGGGUGGGUGGCCCGGGGAGGGCAACAGAGGAUUGAGCAUCA
B17: chr10:79719409:79719410:+_ENSMUSG00000020153_ENSMUST00000020361|mus_mus|FALSE|FALSE (ssRNA)
RNA: GGGAGUUCUACAGUCCGACGAUCCCAGAUCUUCAGCUUCUGUUCACGCUUGAUCUUCCGUUGCAGCUGCAAGAUGCCAUAAAGGAGUGCUUCGGCCGUGGGCGGGCAGCCUGGCACAUAGAUGUCCACUGGCACAAUGCGGUCCAACAGAGGAUUGAGCAUCA
B18: chr7:149068622:149068623:-_ENSMUSG00000025139_ENSMUST00000001950|mus_hu|mus_mus_mus_hu_False|38_48 (ssRNA)
RNA: GGGAGUUCUACAGUCCGACGAUCGUGAGGCCUCUGAGUGUGGCUUGUGGUCUGUCCUGGGUUAGAGUUGUUAAUAUCACGGAACAUACCACUUAAGGAGGUUCUGCCCCGCCUGACACCUUCAUUCCCAAUGGAGAAGAAAUCCAACAGAGGAUUGAGCAUCA
B19: chr7:54823571:54823572:-_ENSG00000132432_ENST00000352861|hu_mus|hu_hu_hu_mus_False|48_88 (ssRNA)
RNA: GGGAGUUCUACAGUCCGACGAUCUCCCAUGAUAGCAAAUCCUAUAGCUGUUGCCAUGGCAAUCUUCUGGAAUUCUUUUCUGUCGGGUUUAGUGCAUCUUUUAACCAGCCGAAUUGAGUCCUUUACAAACUGCCGGCUGGGCUCCAACAGAGGAUUGAGCAUCA
B20: 55316162_55316282_4585_3pUTR_ENSMUSG00000018583_ENSMUST00000018727|mouse|control|control (ssRNA)
RNA: GGGAGUUCUACAGUCCGACGAUCUGACAACAGGGACUCCUGCCUAAGAGUAUCUUGCUGCUCUUCCAGGACAUAAGUUCGAUUCCCAGCACCUGUGUAGGAGGGCUCACUCACCUGUAACUCCAGCUCCAAGGGGCCACAGGCCAACAGAGGAUUGAGCAUCA
B21: chr17:56739783:56739784:+_ENSMUSG00000071054_ENSMUST00000095224|mus_mus|FALSE|FALSE (ssRNA)
RNA: GGGAGUUCUACAGUCCGACGAUCAUAUCUGCUAAACAGGUUCUUCAGAUCCGUGGCUCUGGUUGUAGACGAAAGGCCACUAACCCAGAAAUUCCUACCACAGCUGCUGCGACCCUUCUCUUCUCGGGAAAGCCUUUUUGUAUCCAACAGAGGAUUGAGCAUCA
B22: chr2:61705769:61705770:-_ENSG00000082898_ENST00000401558|hu_hu|motif|central (ssRNA)
RNA: GGGAGUUCUACAGUCCGACGAUCAAAUGGGCAUGAAGUAAAAUUUUUAAAAAUGCCUUAAUUUUCAACUUCAUGCAAACGGAAUAAAGAUGACCAAAACAAAAGCUUAAACAAUGGAAGGAUAUUUCACAGAAAAUUUCUUAUCAACAGAGGAUUGAGCAUCA
B23: chr1:163112212:163112213:-_ENSG00000143248_ENST00000313961|hu_hu|FALSE|FALSE (ssRNA)
RNA: GGGAGUUCUACAGUCCGACGAUCUUUAUUUAUCCAGAAGCAUGAGUCACAUAGUACAUAAAGUAUUGAAUACAAAAUUCUAAAGAUAAACACAAUUUUUCUUGAAUUUAAAAUAUAUGGGAUAAAUGCUUACAAAUGGAUUUACAACAGAGGAUUGAGCAUCA
B24: chr1:163112212:163112213:-_ENSG00000143248_ENST00000313961|hu_hu|hu_hu_hu_mus_False|78_88 (ssRNA)
RNA: GGGAGUUCUACAGUCCGACGAUCUUUUAUUAUCAGUAAGAGUGAGUCACAUAGUACAUAAAGUAUUGGAUACAAUAAUCAGGAAACAAACACUAUUGGUCCAGAAUUUAAAACUUUAUGAGCGAAGUGCUGGCACAGGACUUACAACAGAGGAUUGAGCAUCA

The target of this experiment is T1, UNK ZnF1-3. The experiment is described as follows: nsRBNS (natural sequence RNA bind-n-seq); RBNS binding buffer (assumed for nsRBNS): 25 mM Tris pH 7.5, 150 mM KCl, 3 mM MgCl2, 0.01% Triton X-100, 500 ug/ml BSA, 20 U/ml SUPERase-In, 4 C; UNK is unkempt and MSI1 is Musashi-1; names of the RNAs are library labels; protein concentration not given here; high values mean tight binding.
B1 came in with a binding signal of 0.762 enrichment R. Next, B2: 0.888 enrichment R. Next, B3: 0.945 enrichment R; B4: 1.15 enrichment R. Next, B5: 2.28 enrichment R.

For the molecule B6, the binding signal was found to be 5.9 enrichment R.

B7 registered a binding signal of 0.797 enrichment R. Regarding B8, the binding signal turned out to be 5.06 enrichment R. In turn, B9 had a binding signal of 3.38 enrichment R. Next, B10: 0.913 enrichment R. Next, B11: 1.19 enrichment R; B12: 5.07 enrichment R; B13: 1.97 enrichment R. With B14, the binding signal is 1.31 enrichment R. B15 gave a binding signal of 6.32 enrichment R. Next, B16: 2.44 enrichment R; B17: 0.695 enrichment R. With B18, the binding signal worked out at 0.716 enrichment R.

Turning to B19, the binding signal turned out to be 0.587 enrichment R. B20 had a binding signal of 0.768 enrichment R. Take B21: the binding signal came out at 0.796 enrichment R. On to B22, for which the binding signal came out at 2.43 enrichment R.

The molecule B23 gave a binding signal of 7.3 enrichment R.

B24 came in with a binding signal of 1.53 enrichment R.
